SMILES strings stand for the structures. Records with an inconclusive call do not appear. Unmarked numbers belong to inactive results. The call rests on the fitted dose curve; in most records, active means well fitted activation curve with a large enough effect in the repeat runs; inconclusive means weak or mixed curves; inactive means flat fitted curve, though single readings scatter.
On the % scale 0 is the no-effect control and ±100 the full control effect.

This assay is described as follows: A CellTox Green Cytotoxicity Assay to monitor cytotoxicity in HEK293 cells - 32 hour (AID 1224881). Further: nearly all actives have a fitted effect of over 40% in size. The settings on record: CellTox Green fluorescence; series mostly up to 76.8 µM; cytotoxicity increase: at the top concentration. An excerpt: National Center for Advancing Translational Sciences [NCATS]
NIH Chemical Genomics Center [NCGC]
U.S. Environmental Protection Agency [EPA]
National Institutes of Environmental Health Sciences [NIEHS]
National Toxicology Program [NTP]
Cell-based models are critical for drug discovery. Determining the natural cytotoxic effects resulting from test compounds is an essential research activity. A CellTox Green Cytotoxicity Assay to monitor cytotoxicity in real time of continues cell culture during 40 hours of the compound treatment was used to screen Tox21 10K library compounds in Hek293 cells. CellTox Green Cytotoxicity Assay is a nonlytic, homogeneous, biofluorescent method to measure cytotoxicity in cell culture after experimental manipulation. The assay system uses a proprietary asymmetric cyanine dye that is excluded from viable cells but preferentially stains the dead cell's DNA. […] Viable cells produce no appreciable increases in fluorescence. Therefore, the fluorescence signal produced by the binding interaction with dead cell DNA is proportional to cytotoxicity.
The mixture of Hek293 cell suspension and reagents were dispensed at 600cells/6 ul/well in 1536-well tissue culture treated black solid bottom plates using a Multidrop dispenser. After the assay plates were incubated at a 37 C/5% CO2 incubator for 5 hours, 23 nL of compounds dissolved in DMSO, positive and negative controls was transferred to the assay plate by a pintool work station. The plates were incubated at 37 C for 40 hours. The fluorescence intensity were measured at 0h, 8h, 16h, 24h, 32h and 40h time points using ViewLux plate reader during compound treatment.
Turning to `NS(=O)(=O)c1cc(C2(O)NC(=O)c3ccccc32)ccc1Cl` (stereo not given), the “cytotoxicity increase” value was 5.22% [at 35.3 µM].
In the case of `CC(C)c1cccc(O)c1`, the “cytotoxicity increase” value was 11.5%.
For `Nc1ccc2cc(S(=O)(=O)O)ccc2c1` the value was -6.7%; for `CC(C)(C)C(=O)/C=C/c1ccc(Cl)cc1`, 22.6%.
As for `C=CCSCC1Nc2cc(Cl)c(S(N)(=O)=O)cc2S(=O)(=O)N1` (stereo not given), the “cytotoxicity increase” value was -8.45% [at 35.3 µM].
In the case of `COC(=O)[C@H]1[C@H]2C[C@@H]3c4[nH]c5cc(OC)ccc5c4CCN3C[C@H]2C[C@@H](OC(=O)COc2ccc(OC)cc2)[C@@H]1OC` it was 8.78% [at 35.3 µM].
In the case of `CC(C)(O)C(=O)c1ccc(OCCO)cc1` it was -13.8%.
For `CCCC=O` the value was -14.9%.
With `N#CCN(CC#N)CCN(CC#N)CC#N`, the “cytotoxicity increase” value was -1.87%.
For `O=C(O)C(O)[C@H](O)[C@@H](O)[C@H](O)[C@H](O)CO` (stereo not given in full) the value was -0.968%; for `CCCCNc1ccccc1`, 0.561%; for `CC(C)(C)N(CCO)CCO`, 6.96%.
For `CC(C)(O)Cc1ccccc1` the value was 0.485%; for `CCOC(=O)Nc1ccc2c(c1)N(C(=O)CCN1CCOCC1)c1ccccc1S2`, -10.3% [at 35.3 µM].
For `CCC(C)OC(=O)N1CCCCC1CCO` (stereo not given) the value was -4.56%; for `c1ccc2cnncc2c1`, -0.578%.
Take `CSc1ccc(C=O)cc1`: the “cytotoxicity increase” value is -9.52%.
On to `CC1=CCC2C(C1)C2(C)C` (stereo not given), for which the “cytotoxicity increase” value is 14.1%.
In the case of `COc1ccc(N=[N+]([O-])c2ccc(OC)cc2)cc1` it was -15.8%; in that of `O=C(O)c1ccccc1-c1ccc(C(F)(F)F)cc1`, 0.786% [at 35.3 µM].
In the case of `CSc1nc(NC2CC2)nc(NC(C)(C)C)n1` it was -0.0844%; in that of `C=C(C)C1CC=C(C)C(O)C1` (stereo not given), 3.96%.
Turning to `CCCCc1ccc2cccc(S(=O)(=O)O)c2c1`, the “cytotoxicity increase” value is -15.5%.
For `Cc1nccn1CC1CCc2c(c3ccccc3n2C)C1=O` (stereo not given) the value was -0.43% [at 35.3 µM].
In the case of `O=[N+]([O-])c1ccc(Oc2ccc([N+](=O)[O-])cc2)cc1`, the “cytotoxicity increase” value was 11.4%.
For `CC(C=O)Cc1ccc(C(C)C)cc1` (stereo not given) the value was 1.29%; for `CCCCCCCCCCCCCCCCCCOCC(O)CO` (stereo not given), -24.6% [at 35.3 µM]; for `CC(=O)N[C@@H](CCC(N)=O)C(=O)O`, -11.5% [at 35.3 µM].
Take `CC(C)=CC(=O)O`: the “cytotoxicity increase” value is -2.61%.
In the case of `CCCCC=O` it was -8.13%; in that of `CC(CCO)CCCC(C)(C)O` (stereo not given), 3.08%; in that of `CCCCCCCCCCCCCCC`, -1.13%.
For the compound `CCC(C(=O)NC(N)=O)c1ccccc1` (stereo not given), the “cytotoxicity increase” value is -18.7%.
Turning to `C#CC(C)(O)CC(C)C` (stereo not given), the “cytotoxicity increase” value is -16.8%.
As for `FC(F)(F)C(F)(F)C(F)(F)C(F)(F)C(F)(F)C(F)(F)C(F)(F)C(F)(F)C(F)(F)C(F)(F)F`, the cytotoxicity increase is -14.9% [at 6.97 µM].
In the case of `Cc1ccc(Nc2ccc(O)c3c2C(=O)c2ccccc2C3=O)cc1` it was -0.168%.
For `CCCCCCCCCCCl` the value was 0.0643%; for `COC(=O)CCCCCCCCC(=O)OC`, -0.872%.
For `NCCN1CCNC1=O` the value was 1.02%; for `CC(C)c1ccc2oc3nc(N)c(C(=O)O)cc3c(=O)c2c1`, 14% [at 35.3 µM].

The values above are taken from PubChem BioAssay (Tox21).
